Data from PubChem BioAssay (NCI).
The panel holds about 83,000 compounds, 20% with a hit somewhere; the sample as a whole holds those more often.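 The endpoint reported here, percent growth, reads 100 for growth as untreated, 0 for no net growth and -100 for all cells dead.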 A number with no mark means an inactive call. Active and inactive are the calls of the source. Rule for the calls: active = growth percent below 10; inactive = the rest.

Tests used:
Assay in all cases: NCI-60 one-dose screen, 48 h (100 = growth as untreated, 0 = no growth, -100 = all killed)
[1] = test system: SK-MEL-2 melanoma; conditions: 10 µM
[2] = test system: EKVX NSCLC; conditions: 10 µM
[3] = test system: SN12C renal; conditions: 10 µM
[4] = test system: UO-31 renal; conditions: 10 µM
[5] = test system: TK-10 renal; conditions: 10 µM unless noted
[6] = test system: ACHN renal; conditions: 10 µM
[7] = test system: CAKI-1 renal; conditions: 10 µM
[8] = test system: A498 renal; conditions: 10 µM
[9] = test system: CCRF-CEM leukemia; conditions: 10 µM
[10] = test system: MOLT-4 leukemia; conditions: 10 µM

Structure (SMILES) | growth [1] | growth [2] | growth [3] [%] | growth [4] | growth [5] | growth [6] | growth [7] | growth [8] | growth [9] | growth [10]
CCOC(=O)/C(C#N)=C/c1cccc(C)c1 | 106% | 98.9% | 103 | 88.9% | 98% | 98.9% | 69.5% | 101% | – | –
Cc1c(O)cccc1O | 93.5% | 106% | 88 | 111% | 104% | 107% | 61% | 125% | 100% | 90%
CC1SC(N)=NC1=O (stereo not drawn) | 111% | 96.2% | 120 | 92.2% | 108% | 108% | 103% | 107% | 99.3% | 122%
Cc1cc(N2CCC(N3CCCC3)CC2)nc(/N=C(\N)Nc2ccc(Cl)c(Cl)c2)n1 | -71.7% (active) | 2.57% (active) | 93.7 | -97.4% (active) | -86.3% (active) | -27.8% (active) | -40.6% (active) | 45.7% | -11.8% (active) | -19.8% (active)
O/N=C/c1ccc(O)cc1O | 92.9% | 102% | 98 | 99% | 102% | 95.9% | 101% | 85.9% | 86.5% | 102%
CCOC(=O)/C(=C/c1ccc(OC)cc1)N(CC)CC | 103% | 106% | 102 | 92.9% | 107% | 113% | 103% | 109% | 100% | 99%
COc1cc(OC)c2ccc(=O)oc2c1 | 104% | 95.2% | 97 | 94.9% | 101% | 104% | 113% | 101% | 106% | 115%
CCCC(=O)Nc1ccc2c(c1)CN1C(=O)c3ccccc3C1=N2 | 100% | 108% | 100 | 86.1% | 96.4% | 111% | 97.2% | 88.5% | 99.6% | 98.4%
CC12CC3CC1C(C(=O)O2)C3C(=O)O (stereo not drawn) | 94.7% | 105% | 105 | 93.5% | 94.5% | 105% | 102% | 106% | 101% | 100%
O=C1C=CC2=C3c4cc(O)c(O)cc4CC3(O)COC2=C1O (stereo not drawn) | 87.3% | 101% | 104 | 86.6% | 101% | 111% | 111% | 99.1% | 104% | 103%
CCOC(=O)CCCS(C)(=O)=O | 90.7% | 113% | 97.4 | 90.5% | 102% | 104% | 117% | 96.8% | 113% | 96.5%
OCc1ccc(-c2ccc(-c3ccc(CO)s3)o2)s1 | 79.7% | 99.9% | 55.7 | 41.4% | -20.9% (active) | 63.7% | -54.3% (active) | -89.1% (active) | 41.5% | 33.1%
Nc1ccc(N=Nc2ccc(S(=O)(=O)O)cc2)c2ccccc12 | 102% | 89.7% | 104 | 65.2% | 140% | 99.2% | 91.5% | 126% | 102% | 88.9%
Cc1cccc([N+](=O)[O-])c1Cl | 109% | 96.8% | 106 | 87.3% | 119% | 97.4% | 92.3% | 94.5% | 99% | 122%
CCCCNC1(C#N)CCN(Cc2ccccc2)CC1 | 102% | 95.5% | 104 | 81.1% | 105% | 106% | 76.1% | 78.5% | 102% | 152%
CCn1c(=O)n(C)c2c(=O)n(C)c(=O)n(C)c21 | 104% | 103% | 105 | 87.4% | 102% | 105% | 98.3% | 91.7% | 98.2% | 101%
COCCOCCCl | 109% | 112% | 104 | 97.2% | 102% | 113% | 98.8% | 91.2% | 106% | 117%
CC(=O)c1cc2c(cc1F)C(C)(C)CCC2(C)C | 104% | 111% | 98.5 | 80% | 109% | 91.9% | 112% | 92.6% | 120% | 89.1%
N#CCc1ccc([N+](=O)[O-])cc1 | 107% | 97.8% | 101 | 72.1% | 107% | 103% | 93% | 90.7% | 100% | 74.2%
CC1OC(Oc2c(-c3ccc(O)c(O)c3)oc3cc(O)cc(O)c3c2=O)C(O)C(O)C1O (stereo not drawn) | 104% | 110% | 102 | 92.5% | 103% | 113% | 102% | 99.5% | 106% | 108%
O=[N+]([O-])c1ccc(CO)cc1 | 118% | 101% | 106 | 93.5% | 99.8% | 111% | 102% | 110% | 105% | 100%
Oc1ccc(O)cc1 | 104% | 113% | 106 | 82% | 128% | 85.4% | 97.9% | 115% | 62.7% | 78.6%
CC(=O)OCC(=O)[C@@]1(O)CC[C@H]2[C@@H]3CC[C@@H]4C[C@H](O)CC[C@]4(C)[C@H]3C(=O)C[C@@]21C | 101% | 98.4% | 102 | 96.3% | 110% | 107% | 89.4% | 91.8% | 74% | 79.8%
CC1CCC(C(=O)O)N1 (stereo not drawn) | 91.5% | 107% | 92.7 | 76.5% | 101% | 91.6% | 92.3% | 84% | 101% | 87.8%
COC(=O)c1cccc(Br)c1 | 110% | 87.1% | 104 | 101% | 106% | 108% | 102% | 86.3% | 98.2% | 111%
CN(C)c1ccc(S(=O)(=O)O)cc1 | 86.2% | 107% | 105 | 87.9% | 89.2% | 93.9% | 105% | 94.9% | 95.9% | 107%
O=C(c1ccc(Cl)cc1)c1ccccc1Cl | 103% | 96.9% | 94.7 | 72.2% | 90.9% | 95% | 88% | 126% | 90.5% | 87.1%
CSC[C@H](NC(=O)COc1cccc2cnccc12)C(=O)NC(Cc1ccccc1)C(O)C(=O)N1CSC[C@H]1C(=O)NC(C)(C)C (stereo partly drawn) | 113% | 103% | 102 | 94.4% | 139% | 109% | 95.5% | 95.6% | 111% | 101%
CCCCC/C=N/Nc1nc(C)cc(=O)[nH]1 | 121% | 91.4% | 97.4 | 92.1% | 108% | 102% | 88.3% | 96.2% | 105% | 95.3%
CN(C)C(=O)Oc1cccc([N+](C)(C)C)c1 | 124% | 93.1% | 97.8 | 98.6% | 125% | 97.9% | 89.9% | 95.5% | 113% | 102%
